Rows were chosen to be rich in hits. Some 1.6% of all compounds tested hit in one or more screens of this group.
TNFa cytotox: HUVEC cytotoxicity counter-screen, TNF alpha stimulated | HUVEC TNFalpha-stimulated, Hoechst cell count, imaging | cell count reduction, % at 2 µM | hit rate 0.17% among 93,000;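 active means cell count reduction exceeding the screen mean by over 5 SD, scaled to untreated wells per plate, cut at about 78% in these data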;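 further: cells counted after 24 h of TNF alpha exposure following the 1 h pretreatment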
cytoskel mod: alters cytoskeleton assembly in HUVEC cells | HUVEC TNFa F-actin phalloidin imaging, high content | inhibition, % at 2 µM | hit rate 0.18% among 91,000;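 active means inhibition above the batch mean plus 3 SD and confirmed as a hit by visual image inspection, cut at about 30% in these data, passing the limit was not always enough; inconclusive means above the inhibition threshold but rejected on visual inspection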
INS promoter inh: TRM-6 insulin promoter activity inhibition. TRM-6 cells (human fetal islet line), insulin promoter-eGFP reporter, imaging; reporter expression induced with tamoxifen. inhibition, % at 2 µM. hit rate 0.9% among 130,000;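 active means inhibition above the mean plus 3 SD, with well images judged a real hit on visual review, cut at about 60% in these data, passing the limit was not always enough; inconclusive means inhibition over the cutoff but images rejected on review; inactive means inhibition not above the cutoff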
E-sel TNF inh: blocks E-selectin expression induced by TNF alpha | AID 1246 | inhibition, % at 2 µM | hit rate 0.71% among 120,000 | HUVEC TNFa-induced E-selectin immunofluorescence, high content;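 active means inhibition above the batch mean plus 3 SD, and confirmed as a hit on visual image review, cut at about 43% in these data; inconclusive means passes the inhibition cutoff but fails visual image review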;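 further: 0% = TNF-stimulated DMSO wells and 100% = unstimulated control wells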
VCAM1 TNFa inh: reduces TNF alpha induced VCAM1 expression in HUVEC; hit rate 0.48% among 95,000; inhibition, % at 2 µM; HUVEC TNFa-induced VCAM-1 immunofluorescence, high-content imaging; AID 802;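 active means inhibition above the batch mean plus 3 SD, with images confirmed as a hit by eye, cut at about 37% in these data; inconclusive means inhibition above that limit but hit not confirmed in images; inactive means inhibition not above that limit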;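 further: 0% = TNF-stimulated DMSO wells and 100% = unstimulated control wells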
Phagocytosis inh: blocks phagocytosis by macrophages; J774A.1 macrophage IgG-bead phagocytosis, imaging; inhibition, % at 5 µM; hit rate 0.07% among 110,000;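 active means inhibition above the mean of the plate negative controls plus 5 SD, cut at about 13% in these data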;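 further: phagocytic index as fraction of beads internalized from green versus red external bead signal; plate controls were DMSO negative control for no effect and cytochalasin-D positive control for full effect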
Numbers without * were called inactive; ? = inconclusive; nt = no result shown; + = active, no number.

SMILES | TNFa cytotox | cytoskel mod | INS promoter inh | E-sel TNF inh | VCAM1 TNFa inh | Phagocytosis inh
CCOC(=O)N1CCC(NC(=O)CN2C(=O)CSc3nc(C)cc(C)c32)CC1 | -14 | -1 | nt | 83* | -4 | 0
COC(=O)c1c(-c2ccc(OC)c(OC)c2)csc1N | -3 | 0 | 80* | 8 | 2 | 4
CCCC(=O)n1nc(-c2cccnc2)nc1N | -7 | 6 | 94* | -5 | 6 | nt
CCN(CC)c1ccc2c(Cl)c(Br)c(=O)oc2c1 | -23 | 28 | -133 | 96* | 16 | nt
C=CCn1c(SCC(=O)NC)nc2sc3c(c2c1=O)CCC3 | -11 | 1 | -16 | 80* | 9 | nt
Cc1oc(-c2ccccc2F)nc1CN1CCC(C(=O)NC2CCCCCCC2)CC1 | -32 | 7 | nt | -10 | -3 | -4
O=C(NC1CCCCC1)C(c1cccs1)N(Cc1cccs1)C(=O)c1ccco1 (centres undefined) | -7 | 43 | nt | 36 | -5 | -4
CCCNC(=O)CSc1nc2[nH]ncc2c(=O)[nH]1 | nt | nt | 22 | 52 | nt | nt
Cc1[nH]n(-c2ccccc2)c(=O)c1C(c1ccc(O)c([N+](=O)[O-])c1)c1c(C)[nH]n(-c2ccccc2)c1=O | -11 | 6 | 77* | nt | -9 | nt
CC(C)N1CC(O)=C(c2nc3ccccc3[nH]2)C1=N | 100* | nt | -7 | nt | nt | 2
O=C1c2oc3ccccc3c(=O)c2C(c2cccc(F)c2)N1CCCO (centres undefined) | -10 | 67* | nt | 2 | 23 | nt
CCSc1nnc(NC(=O)C(C)(C)C)s1 | -14 | -4 | 77* | -4 | 6 | 1
O=C(O)C1C2CCC(O2)C1C(=O)Nc1ccc(O)cc1 (centres undefined) | nt | nt | -10 | nt | nt | 3
Cc1ccc2c(C)nc(/N=C(\N)NC(=O)N3c4ccccc4Sc4ccccc43)nc2c1 | nt | nt | 80* | -14 | nt | -3
COc1ccc(-n2nc([N+](=O)[O-])c(=NCCc3ccc(Cl)cc3)n2O)cc1 | 2 | 15 | 0 | 55* | 4 | nt
CCOc1cc(NC(=O)c2ccco2)c(OCC)cc1NC(=O)CCC(=O)NCc1cccnc1 | 100* | ? | nt | 11 | ? | nt
CCOC(=O)N1CCC(NC(=O)c2ccc3c(Cl)c4c(nc3c2)CCCC4)CC1 | nt | nt | -20 | 24 | nt | nt
CCN(CC)S(=O)(=O)c1ccc(OC(C)C)c(NC(=O)c2c3c(nc4ccccc24)CCN(Cc2ccccc2)C3)c1 | nt | nt | -26 | nt | nt | -4
Cc1cc(Oc2ccc(=O)n(C)n2)nc(=S)[nH]1 | nt | nt | nt | -13 | nt | nt
O=C(O)c1ccc(-c2ccccc2Cl)o1 | nt | nt | nt | -21 | nt | nt
Cc1c(Br)c([N+](=O)[O-])nn1CCCC(=O)Nc1sc2c(c1C#N)CCC2 | nt | nt | -94 | 24 | nt | -8
CC1(C)OC(C)(C)/C(=C/Nc2ccccc2)C1=O | nt | nt | 0 | 6 | nt | -6
CCOc1cc(NC(=O)c2ccco2)c(OCC)cc1NC(=O)Cc1cccc(OC)c1 | 17 | 15 | 5 | -12 | 15 | -1
Cc1ccccc1C1N(c2nccs2)C(=O)C2CCCN21 (centres undefined) | nt | nt | 47 | nt | nt | nt
CCOC(=O)c1cc(=O)n2nc(-c3ccccc3F)nc2s1 | -20 | 15 | 86* | nt | 14 | 0
SMILES | TNFa cytotox | cytoskel mod | INS promoter inh | E-sel TNF inh | VCAM1 TNFa inh | Phagocytosis inh
CCCc1cc(=O)[nH]c(SCC(=O)NC(=O)OCC)n1 | 5 | -2 | 27 | 25 | 11 | 2
COc1cccc(/C=N/NC(=O)c2c(-c3ccccc3)noc2C)c1 | 0 | 5 | nt | 54* | 6 | nt
N#C/C(=C\c1ccc(-c2ccc(S(=O)(=O)N3CCOCC3)cc2)o1)C(=O)NC1CC1 | nt | nt | 62* | nt | nt | -6
O=C(CNc1ccc2ccccc2c1)N/N=C/c1cc2ccccc2nc1Cl | nt | nt | nt | -2 | nt | nt
CC(C)NC(=O)c1onc(CSc2ccc(F)cc2)c1C(=O)O | 6 | -4 | 89* | 11 | -6 | nt
CCOc1cc2[nH]c(=O)n(CCCC(=O)N(C)Cc3ccccc3)c(=O)c2cc1OCC | nt | nt | nt | -30 | nt | nt
CCN(CC)CC(=O)Nc1sc(C)c(C)c1C(=O)c1ccc(C)cc1 | nt | nt | -27 | 4 | nt | nt
CC(NC(=O)CCSc1nc(-c2ccc3c(c2)OCO3)cc(C(F)(F)F)n1)c1ccccc1 (centres undefined) | -17 | -19 | -43 | -10 | 4 | nt
C=C(C)c1cccc(C(C)(C)NC(=O)Nc2ccc(Cl)cn2)c1 | nt | nt | nt | 2 | nt | -8
CC(NC(=O)C1CCN(S(=O)(=O)c2cnc[nH]2)CC1)c1ccccc1 (centres undefined) | nt | nt | 0 | -47 | nt | -3
Cc1ccc(N2CCN(S(=O)(=O)N3CCCCC3)CC2)cc1Cl | nt | nt | 70* | -14 | nt | -3
C=C(C)c1cccc(C(C)(C)NC(=O)Nc2ncccn2)c1 | 95* | 74* | 3 | -52 | 99* | 0
COc1ccc(-c2cc(C(F)(F)F)nc(S(=O)(=O)CCC(=O)N3CCOCC3)n2)cc1 | 20 | -15 | -55 | 12 | 98* | 0
COc1ccc(N2CCN(Cc3cc(=O)oc4c3ccc3ccccc34)CC2)cc1 | nt | nt | nt | nt | nt | -1
CCCNc1ncccc1C(N)=O | nt | nt | 61* | -1 | nt | -3
O=C(NCc1ccco1)c1ccccc1-c1ccc(C(F)(F)F)cc1 | 8 | -12 | -29 | -3 | 20 | nt
O=c1ccc(Oc2nc(N3CCOCC3)nc(N3CCOCC3)n2)nn1-c1ccccc1 | 90* | -14 | 27 | 1 | 99* | 2
O=C(Cc1cccs1)NCc1ccncc1 | -2 | -12 | nt | 64* | -1 | 0
CC(C)(C)c1ccc(C(=O)CSc2n[nH]c(=O)[nH]c2=O)cc1 | 6 | -17 | -49 | 3 | 14 | -2
CC(=O)c1ccc(N2CCN(C(=O)c3ccco3)CC2)c(F)c1 | 2 | -14 | 12 | -5 | 6 | +
COc1ccc(Nc2nc(-c3cccc([N+](=O)[O-])c3)nc3ccccc23)cc1 | nt | nt | -29 | 23 | nt | nt
CCCn1nnc(NC(=O)c2cccc(OCC(C)C)c2)n1 | nt | nt | 25 | 93* | nt | -2
CCOC(=O)c1nnn(-c2nonc2N)c1-c1ccc(F)cc1 | nt | nt | 0 | nt | nt | nt
Cc1ccc(C(=O)n2nc(-c3cccnc3)nc2N)cc1 | 3 | -12 | 14 | 4 | 4 | -1
CCOC(=O)N1CCN(C(=O)c2ccc(OC)c(S(=O)(=O)N3CCOCC3)c2)CC1 | nt | nt | 78* | -3 | nt | nt
Cc1ccc(NC(=O)Nc2ccc3c(c2)N(C)C(=O)CS3)nc1 | 25 | -11 | 8 | 94* | 22 | nt
Cc1cc([N+](=O)[O-])nn1CC(=O)NCCc1c[nH]c2ccccc12 | nt | nt | 53 | nt | nt | nt
